Screening results from PubChem BioAssay.
Hits are enriched below; roughly 5.4% of the tested compounds scored in any of these assays.
FXN GAA850 act: increases GAA850 frataxin promoter reporter activity; HEK293 lucGAA850 FXN promoter luciferase reporter, 24 h; percent of 10 µM SAHA response; activation, % at 6 µM; hit rate 0.56% among 360,000;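 active = activation above the average of all compounds screened plus 3 SD, cutoff fixed separately per campaign, cut at about 7.5% in these data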;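 note: 0% = DMSO wells and 100% = 10 µM SAHA wells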
HSF1 inhib: HSF1 inhibition; hit rate 0.77% among 300,000; activity change, negative = inhibition, % at 7.5 µM (by protocol); NIH3T3-HGL HSE-luciferase, MG132-induced, luminescence 8 h; stronger effect = lower value;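 active = more than half of replicate wells show activity change below -50%, luminescence cut by over half; inconclusive = some wells, but at most half, below -50%; inactive = no replicate well below -50%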;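 note: luciferase reports HSF-1 transcriptional activity via heat shock element; 0% = median of DMSO wells and -100% = zero luminescence signal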
HSF1 activator: increases HSF-1 driven luciferase reporter signal; activation, % at 9 µM; NIH3T3-HGL HSF-1 luciferase reporter, MG132, 8 h; 100% = twice DMSO control signal; AID 504408; hit rate 1.7% among 300,000;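 active = mean replicate activation of at least 50% with a set share of replicates each reaching 50%; inconclusive = only one of those two conditions met; inactive = mean below 50% and too few replicates reaching it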;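 note: 0% = median of the neutral control wells and 100% = twice that signal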
DAX1 inh: inhibitors of human orphan nuclear receptor DAX1 (NR0B1) | P51843 | HEK293 Gal4-DAX1 luciferase reporter, luminescence | inhibition, % at 6.75 µM | hit rate 0.99% among 340,000 | AID 504766;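 active = inhibition above the mean over all tested compounds plus 3 SD, cut at about 4.2% in these data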;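 note: 0% = DAX1-transfected cells with DMSO and 100% = empty-vector control cells with DMSO; inhibition shows as a rise in luminescence from relieved DAX1 repression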
AHR activator: human AHR activation | P35869 | AHR-responsive luciferase reporter cells, luminescence | activation, % at 5 µM | hit rate 2.5% among 320,000; in the data active = activation above about 47%;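 note: 0% = vehicle wells and 100% = reference agonist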
Target sequence (P35869 whole entry, looked up): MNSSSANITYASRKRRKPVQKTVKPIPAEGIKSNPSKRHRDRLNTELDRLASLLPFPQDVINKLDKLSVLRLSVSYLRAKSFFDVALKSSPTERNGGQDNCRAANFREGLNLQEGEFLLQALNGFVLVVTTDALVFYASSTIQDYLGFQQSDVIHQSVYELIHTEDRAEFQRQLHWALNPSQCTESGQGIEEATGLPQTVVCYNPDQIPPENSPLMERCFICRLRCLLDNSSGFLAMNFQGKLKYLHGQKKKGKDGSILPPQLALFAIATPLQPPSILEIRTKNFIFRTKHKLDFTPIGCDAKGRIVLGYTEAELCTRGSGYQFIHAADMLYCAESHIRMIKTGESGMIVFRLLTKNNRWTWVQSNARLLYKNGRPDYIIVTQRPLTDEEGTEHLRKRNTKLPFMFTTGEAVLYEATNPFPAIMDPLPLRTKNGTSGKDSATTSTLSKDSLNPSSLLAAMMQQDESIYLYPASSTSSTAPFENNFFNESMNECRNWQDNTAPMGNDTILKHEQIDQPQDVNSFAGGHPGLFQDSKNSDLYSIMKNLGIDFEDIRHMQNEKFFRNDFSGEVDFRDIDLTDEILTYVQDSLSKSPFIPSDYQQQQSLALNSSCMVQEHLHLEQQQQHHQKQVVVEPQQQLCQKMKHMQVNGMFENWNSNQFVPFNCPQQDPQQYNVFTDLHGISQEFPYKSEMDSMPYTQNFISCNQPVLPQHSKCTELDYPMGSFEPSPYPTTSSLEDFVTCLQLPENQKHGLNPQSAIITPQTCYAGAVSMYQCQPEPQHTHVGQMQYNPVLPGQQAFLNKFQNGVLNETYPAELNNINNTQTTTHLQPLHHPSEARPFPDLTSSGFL
The depositor's hits bear a star; u = inconclusive; x = no result shown.

SMILES | FXN GAA850 act | HSF1 inhib | HSF1 activator | DAX1 inh | AHR activator
Cc1ccc2nc(N3CCN(Cc4nnnn4C4CCCC4)CC3)c(C#N)cc2c1 | -0.4 | -0.2 | 5.9 | 5.7* | 2.3
O=[N+]([O-])c1cccc(N=Cc2sc3ccccc3c2O)c1 | x | 27.6 | 31.6 | x | 7.7
Cc1ccc(NC(=O)CSc2ccc(-c3cccnc3)nn2)cc1 | 0.9 | -2.3 | 8.8 | 0.5 | 25.4
Cc1ccc(N(CCC#N)C(=O)CSc2nnc3ccccn23)cc1 | 0.8 | x | x | -0.1 | -0.6
COc1ccc(C2CC(c3cccc(C)c3)n3ncnc3N2)cc1 (stereo not given) | 1.1 | -0.2 | -5.9 | 1.1 | -0.3
COC(=O)CSc1nc2cc(OC)ccc2cc1C#N | 4.1 | 30.7 | 58.0* | 4.3* | 5.0
CCOc1cccc(C(=O)Nc2cc(C)ccc2NC(=O)c2ccco2)c1 | -6.6 | 4.9 | -5.9 | 0.1 | x
CC(C)(C)c1ccc(C(=O)N2CCC(NC(=O)c3ccccc3)CC2)cc1 | 2.5 | -5.8 | 5.8 | -0.6 | 4.1
O=C(NC(=S)Nc1nc2c(s1)CSc1ccccc1-2)c1ccccc1 | 1.4 | 0.7 | 12.4 | 0.6 | 69.4*
O=[N+]([O-])c1cccc(C=Nc2cc3c(cc2Br)OCCO3)c1 | 2.1 | x | x | -0.2 | 1.5
CCCCc1cc(=O)oc2cc(C)cc(OCC(=O)NCc3cccnc3)c12 | -0.6 | 10.8 | 6.2 | 1.3 | 16.9
CC1CCC/C(=N\NC(=O)Nc2ccccc2)C1 (stereo not given) | 0.8 | 8.2 | 12.3 | 4.8* | 16.6
COc1ccc2c(c1)CCc1c-2n[nH]c1C(=O)NCCC(C)C | 4.2 | 30.3 | 51.3* | 1.9 | -2.9
COc1ccccc1C(=O)C1CCCN(C(=O)c2cccc(-n3cccn3)c2)C1 (stereo not given) | 1.6 | 4.7 | 5.7 | 0.9 | 6.9
Cc1ccc(C(=O)NCC(=O)N(C)CC(=O)Nc2ccccc2Br)s1 | 1.2 | x | x | 0.8 | 0.9
CCOC(=O)c1c(CSc2ccc(CC)cc2)oc2ccc(O)c(CN(C)C)c12 | 0.3 | -7.4 | 3.5 | -1.5 | 0.2
COc1cccc(-c2nnc3n2N=C(c2cc(OC)ccc2OC)CS3)c1 | -0.2 | -7.1 | 4.5 | 2.2 | 59.0*
NNC(=O)c1oc2nc(-c3ccccc3)cc(-c3ccccc3)c2c1N | -0.5 | -0.4 | 1.1 | 0.9 | 30.0
C/C(=N\NC(=O)Nc1ccccc1)c1ccc2ccccc2c1 | 3.8 | -14.9 | 14.8 | 1.0 | 69.8*
COc1cccc(-c2cccc(NC(=O)C3CCN(Cc4ccon4)CC3)c2)c1 | 1.3 | -48.5 | -60.7 | 0.4 | 7.4
CCOc1ccc(Cn2ccnc2)cc1[N+](=O)[O-] | 2.2 | -0.5 | -9.5 | -0.2 | 63.6*
Cc1ccccc1-c1noc(-c2ccc(O)cc2)n1 | 5.2 | 19.2 | 53.0* | 1.3 | 59.1*
COC(=O)c1cn(C(=O)c2ccc(OC)cc2)c2ccccc12 | 0.6 | -11.7 | 6.8 | -2.1 | 1.1
CCCOc1ccc(-c2csc(N)n2)cc1[N+](=O)[O-] | 6.5 | -0.8 | -5.1 | 1.6 | -2.1
OC(c1ccc(Cl)c(Cl)c1)c1ncc(-c2ccccc2C(F)(F)F)[nH]1 (stereo not given) | -0.5 | x | x | x | x
SMILES | FXN GAA850 act | HSF1 inhib | HSF1 activator | DAX1 inh | AHR activator
COC(C(=O)Nc1ccnn1C1CCN(C(=O)c2ccc(C)cc2)CC1)c1ccccc1 (stereo not given) | -1.4 | 1.5 | -6.3 | 0.8 | 0.3
CCOC(=O)CSc1ccc(-c2nc3cc(C)c(C)cc3[nH]2)cn1 | -2.0 | 1.9 | -3.1 | 0.2 | 13.7
O=C(CCc1nnc(Cc2ccc(-c3ccccc3)cc2)o1)N1CCCC1 | 1.8 | 40.3 | 69.8* | -2.2 | 1.8
O=C(c1cnn2c(C(F)F)cc(-c3ccccc3)nc12)N1CCc2ccccc2C1 | 2.0 | 7.2 | 13.9 | -1.4 | 0.8
COc1ccc(C)cc1S(=O)(=O)N1c2ccc(C)cc2C2CN(C)CCC21 (stereo not given) | 1.3 | x | x | -0.6 | x
CCN(c1ccccc1)c1nc2ccsc2c(=O)s1 | 4.9 | x | x | 0.7 | -0.6
Cc1nnc(Cc2ccccc2)c2n[nH]c(C)c12 | 0.2 | x | x | 0.6 | x
Cc1cc2c(cc1C)C(c1ccccc1OC(C)C)CC(=O)N2 (stereo not given) | -3.4 | -4.5 | 2.4 | -2.5 | 51.5*
COc1ccc(/C=C(\NC(=O)c2ccccc2)C(=O)N2CCC(C)CC2)cc1 | 0.0 | x | x | -2.3 | x
COc1ccc(CC(=O)N2CCc3cc(OC)c(OC)cc3C2C)c(OC)c1 (stereo not given) | 0.2 | -2.4 | -11.7 | -1.2 | 1.6
Cc1ccc(-c2cc(-c3ccccc3[N+](=O)[O-])[nH]n2)c(O)c1 | 1.6 | 13.6 | 39.0 | 5.3* | 59.6*
COc1ccccc1/C=C/C=N/NC(=O)CCn1nnc2ccccc21 | -1.7 | -0.4 | 5.3 | -1.0 | 66.4*
CCn1c(=O)c(C(=O)CN2CCOCC2)c(N)n(Cc2ccccc2)c1=O | -0.5 | -4.1 | -7.3 | 0.2 | -2.1
Oc1c(Cl)cc(Cl)cc1/C=N/NC(=S)NC1CC2C=CC1C2 (stereo not given) | -0.3 | 12.4 | 52.5* | 0.8 | 27.3
CNC1=C([N+](=O)[O-])CC([N+](=O)[O-])=C(N2CCNCC2)N1C | 2.5 | 3.1 | -2.3 | 0.5 | -1.2
Clc1cc(Br)ccc1OCCOCCOc1cccc2cccnc12 | 1.5 | 0.1 | 17.8 | -0.6 | 12.9
Cc1cc(C)c(C#N)c(SCC(=O)NC(C)(C)C)n1 | -2.2 | -65.0* | -73.9 | -0.3 | 1.4
COCCN(Cc1cccs1)S(=O)(=O)c1ccc(-c2ccc(=O)[nH]n2)s1 | 3.0 | -1.1 | 18.5 | 0.0 | -0.2
O=C(/C=C/c1ccc2c(c1)OCO2)Nc1nc2ccc(F)cc2s1 | 4.7 | 22.7 | 26.1 | 4.8* | 8.6
CC(NC(=O)c1cc(S(=O)(=O)N(C)C)ccc1Cl)c1ccc(-n2ccnc2)cc1 (stereo not given) | -0.3 | -3.4 | 26.5 | 0.5 | 19.3
Cc1cccc(NC(=O)/C(C#N)=C/c2cn(CC(=O)NCc3ccco3)c3ccccc23)c1C | 2.5 | 31.4 | 60.9* | -0.5 | -0.9
CCN(CC)C(=O)Nc1cnc2ccccc2c1 | 3.9 | 6.0 | 23.4 | 0.1 | 14.9
CCN(C(=O)CSc1cccc[n+]1[O-])C1CCCCC1 | 2.2 | x | x | -0.5 | -0.1
O=C(Nc1nc2ccccc2[nH]1)c1cc(F)cc(F)c1 | 2.6 | 10.4 | 25.0 | 0.7 | 15.5
COCCN1Cc2cccc(C(=O)Nc3ccc4c(c3)OCCO4)c2C1=O | -6.3 | -52.3* | -56.4 | 1.4 | 11.8
SMILES | FXN GAA850 act | HSF1 inhib | HSF1 activator | DAX1 inh | AHR activator
Cc1ccc(Nc2nc(-c3cccnc3)cs2)cc1C | 1.9 | 53.0 | 38.1 | 4.3* | 54.4*
c1cncc(-c2nc3cc4ccccc4cc3[nH]2)c1 | 1.6 | 13.4 | u | 4.6* | 55.5*
COc1ccc(Br)cc1/C=N/NC(=O)c1ccc(COc2ccc3c(c2)CCC3)o1 | -0.1 | 17.3 | 15.6 | 1.6 | 62.0*
C/C(=N\NC(=S)NC(C)C)c1ccc2c(c1)OCCO2 | 1.8 | -5.5 | 17.5 | 1.1 | 11.1
CC1CCN(C(=O)C2Cc3ccccc3CN2S(=O)(=O)c2ccc(F)cc2)CC1 (stereo not given) | 10.8* | 13.7 | 47.1 | 0.9 | 1.3
COc1cc(NC(=O)c2c(F)cccc2F)c(Cl)cc1Cl | 4.6 | -7.7 | -4.7 | x | -5.7
Cc1ccc(/C=N/n2c(C)nc3ccccc3c2=O)o1 | 1.7 | 0.9 | 22.4 | 4.5* | 9.6
